Hits are enriched below; roughly 2.7% of the tested compounds scored in any of these assays.
HepG2 tox-1: HepG2 cytotoxicity, counter-screen for TGF-b inhibitors; HepG2 CAGA-GFP viability, ATP luminescence, 18 h; Potency, µM (series often up to 46.1 µM), hits mostly cytotoxic; 410,000 compounds, 0.76% hits
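HepG2 CAGA-GFP cells (1000/well, DMEM with 1% FBS) received compound, then TGF-beta at 500 pg/mL final, and were incubated 18 hours at 37 degrees C. Viability was read by CellTiter-Glo luminescence. Media-only wells were set as complete cell-killing and DMSO as no toxicity.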
12-LOX inh: ALOX12 (human) lipoxygenase inhibition | purified 12hLO, xylenol orange hydroperoxide absorbance | Potency, µM (doses to about 108 µM), hits mostly inhibitors | 580,000 compounds, 1.1% hits
Target sequence (P18054 whole entry, looked up): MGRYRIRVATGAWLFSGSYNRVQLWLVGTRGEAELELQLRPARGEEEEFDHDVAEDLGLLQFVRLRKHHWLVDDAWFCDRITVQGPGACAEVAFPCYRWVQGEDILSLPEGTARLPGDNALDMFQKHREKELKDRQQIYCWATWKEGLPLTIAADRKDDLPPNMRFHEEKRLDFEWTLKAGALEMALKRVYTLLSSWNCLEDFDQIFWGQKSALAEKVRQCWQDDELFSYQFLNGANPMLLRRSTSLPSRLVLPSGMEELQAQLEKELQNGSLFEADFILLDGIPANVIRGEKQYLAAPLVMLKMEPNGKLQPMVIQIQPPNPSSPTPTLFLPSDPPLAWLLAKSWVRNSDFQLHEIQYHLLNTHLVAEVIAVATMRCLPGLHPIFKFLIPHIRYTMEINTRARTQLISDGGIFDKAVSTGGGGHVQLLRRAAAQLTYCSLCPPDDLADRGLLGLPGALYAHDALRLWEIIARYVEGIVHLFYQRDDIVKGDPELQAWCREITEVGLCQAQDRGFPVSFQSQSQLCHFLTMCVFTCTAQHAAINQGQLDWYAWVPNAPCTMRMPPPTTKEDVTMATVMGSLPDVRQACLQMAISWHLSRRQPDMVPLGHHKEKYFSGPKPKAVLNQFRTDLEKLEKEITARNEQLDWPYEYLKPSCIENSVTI
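Purified human 12hLO (150 nM final) in 25 mM Hepes, 0.01% Triton X-100, pH 7.0 was preincubated 15 min at room temperature with compound. Then 40 uM arachidonic acid was added, 30 min. Hydroperoxide was read by Fe-XO absorbance ratio 573/405 nm.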
ATXN2 expr inh: inhibitors of ATXN2 expression; HEK-293 ATXN2-luciferase reporter, luminescence, 24 h; Potency, µM (titrated, usually from 57 µM), usual class: inhibitors; 360,000 compounds, 0.72% hits; AID 1745845; further: nearly all actives have a fitted effect of over 55% in size
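qHTS (up to 57 uM final) was run with 24 h compound exposure of reporter cells at 37 °C. Each well was multiplexed: SteadyGlo luminescence measured ATXN2-luciferase expression after a fluorogenic Gly-Phe-AFC viability readout (25 uM final).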
S2 tox: viability counter-screen for ATXN expression inhibitors. S2 cells (HEK-293 line with an ATXN2-luciferase reporter) viability, CellTiter-Fluor protease fluorescence, 24 h. Potency, µM (top dose mostly 56.7 µM), usual class: cytotoxic. 400,000 compounds, 0.49% hits. AID 651635; further: nearly all actives have a fitted effect of over 40% in size
TGFb inhibitor: TGF-b pathway inhibition. Potency, µM (series often up to 46.1 µM), actives largely listed as inhibitors. 410,000 compounds, 1.2% hits. HepG2 CAGA-GFP TGF-b/SMAD3 reporter, GFP fluorescence, 18 h; TGF-beta stimulated, 500 pg/mL final; further: nearly all actives have a fitted effect of over 65% in size
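GFP signal (ex488/em500-530) from TGF-beta-stimulated HEPG2 CAGA-GFP cells, 500 pg/mL final, 18 h at 37 degrees C in DMEM plus 1% FBS, normalized to unstimulated and DMSO-stimulated controls.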
TGFb confirm: confirmation of TGF-b signaling inhibitors in HepG2 reporter cells; shares compounds with TGFb inhibitor; HepG2 CAGA-GFP TGF-b reporter, GFP fluorescence, 18 h; cells stimulated with TGF-beta, 500 pg/mL; Potency, µM (titrated, usually from 46.1 µM), hits mostly inhibitors; 1,600 compounds, 63% hits; further: nearly all actives have a fitted effect of over 65% in size
HepG2 tox-2: HepG2 cytotoxicity, TGF-b inhibitor counterscreen | shares compounds with TGFb inhibitor | HepG2 CAGA-GFP viability, ATP luminescence, 18 h; cells stimulated with TGF-beta, 500 pg/mL | Potency, µM (top dose mostly 46.1 µM), actives largely listed as inhibitors | 1,600 compounds, 27% hits | AID 720535; further: nearly all actives have a fitted effect of over 70% in size
CCL64 TGFb inh: TGF-b inhibition, CCL64 orthogonal assay. shares compounds with TGFb inhibitor. CCL64 CAGA-GFP reporter, TGF-b stimulated, GFP fluorescence, 18 h. Potency, µM (titrated, usually from 46.1 µM), actives largely listed as inhibitors. 1,600 compounds, 41% hits. AID 720536; further: nearly all actives have a fitted effect of over 65% in size
COP TGFb inh: validation of TGF-b inhibitors in HepG2 COP promoter reporter. shares compounds with TGFb inhibitor. Potency, µM (titrated, usually from 46.1 µM), usual class: inhibitors. 1,600 compounds, 3% hits. AID 720537. HepG2 COP-GFP TGF-b reporter, GFP fluorescence, 18 h; cells stimulated by added recombinant TGF-beta; further: nearly all actives have a fitted effect of over 70% in size
Numbers stand for hits; . = inactive; ? = inconclusive; / = no result shown; ! = repeats disagree; [ ] = another dose, or the depositor's remark. The call rests on the fitted dose curve; in most records, active means well fitted curve in the direction sought with a large enough effect; inconclusive means small, poorly fitted or top-dose-only effect, or another doubt; inactive means no such curve, though single readings can be large; an effect the other way counts as inactive or inconclusive.

SMILES	HepG2 tox-1	12-LOX inh	ATXN2 expr inh	S2 tox	TGFb inhibitor	others
Cc1ccc(-c2nc3ccc(Br)cn3c2Cc2cccc(F)c2)cc1	.	?	.	.	11µM	TGFb confirm=?;HepG2 tox-2=.;CCL64 TGFb inh=?;COP TGFb inh=.
O=C(NCCc1cccs1)C1CC(c2ccccc2F)=NO1 (centres undefined)	.	.	.	.	?	TGFb confirm=.;HepG2 tox-2=.;CCL64 TGFb inh=.;COP TGFb inh=.
CC(=O)Nc1cccc(-c2cc(NC=O)c3ncc(-c4cccc(C(C)=O)c4)n3c2)c1	.	.	.	.	2.8µM	TGFb confirm=6.5µM;HepG2 tox-2=?;CCL64 TGFb inh=?;COP TGFb inh=.
CC(=O)N1CCC2(CCN(C(=O)c3ccc(Cl)cc3)CC2)Oc2ccccc21	/	.[6.33 µM]	/	/	/
O=C(CCNc1ccc(Br)cc1)c1cccc([N+](=O)[O-])c1	.	.	.	.	13µM	TGFb confirm=18µM;HepG2 tox-2=.;CCL64 TGFb inh=.;COP TGFb inh=.
C[C@@H](Oc1cc(-n2cnc3ccc(CN4CCN(C)CC4)cc32)sc1C(N)=O)c1ccccc1C(F)(F)F	/	.	30.6µM	/	/
O=C(Nc1ccc(F)cc1)Nc1csc2ccccc12	.	.	.	.	14µM	TGFb confirm=?;HepG2 tox-2=?;CCL64 TGFb inh=?;COP TGFb inh=.
COCCNC(=O)/C(C#N)=C/c1ccc(O)c([N+](=O)[O-])c1	.	.	/	.	.
O=S(Cc1ccc(Br)cc1)Cc1nnc(SCc2c(F)cccc2Cl)n1-c1ccccc1 (centres undefined)	.	?	.	.	?	TGFb confirm=12µM;HepG2 tox-2=?;CCL64 TGFb inh=15µM;COP TGFb inh=.
O=C(CCc1ncc(-c2ccc(F)cc2)o1)Nc1nccs1	/	.	/	/	/
CC1=NN(c2ccccc2)C(=O)/C1=C/C=C/c1ccc(N(C)C)cc1	.	.	/	/	.
O=c1c(Cc2ccc(Cl)cc2Cl)c(O)ccn1Cc1ccc(Cl)cc1	.	.	.	.	11µM	TGFb confirm=?;HepG2 tox-2=?;CCL64 TGFb inh=?;COP TGFb inh=.
CCSc1ccccc1C(=O)n1nnc2ccccc21	.	.	.	.	11µM	TGFb confirm=5.8µM;HepG2 tox-2=?;CCL64 TGFb inh=?;COP TGFb inh=.
CC(C)C[C@H]1CNC(=S)N1C[C@H]1CCCN1C[C@H](Cc1ccc(O)cc1)N1C[C@H](Cc2ccccc2)N(CC2CCCCC2)C1=S	.	.	?	?	?
CC(C)(O)CCc1ccc(C(=O)NCCSc2ccccn2)cc1	/	.	/	/	/
CC(=O)c1cccc(NC(=S)NC(=O)c2ccc(Cl)cc2)c1	.	.	.	.	.
Cc1ccc(-n2c(SCC(N)=O)nc3c(c2=O)C2(CCCC2)Cc2ccccc2-3)cc1	.	.	.	.	8.9µM	TGFb confirm=13µM;HepG2 tox-2=15µM;CCL64 TGFb inh=?;COP TGFb inh=.
N#Cc1ccc(CN2CCN(CC(=O)Nc3ccccc3C(=O)NC3CCCC3)CC2)cc1	/	.	/	/	/
CCCCn1c(=O)c2ccccc2n2c(=S)[nH]nc12	.	6.31µM	.	?	.
Cc1ccc(OC(C)C(=O)Nc2ccncc2)cc1C (centres undefined)	.	?	?	.	10µM	TGFb confirm=?;HepG2 tox-2=?;CCL64 TGFb inh=.;COP TGFb inh=.
Cc1ccc2nc(N(CCCN(C)C)C(=O)c3ccco3)sc2c1	.	?	.	?	.
COc1ccc(C2=NN(C(=O)COC(=O)c3ccc(S(C)(=O)=O)c([N+](=O)[O-])c3)C(c3ccco3)C2)cc1 (centres undefined)	8.9µM	?	?	/	8.9µM	TGFb confirm=?;HepG2 tox-2=?;CCL64 TGFb inh=2.9µM;COP TGFb inh=?
CC1CC2=C(NC(=S)NC2c2ccc(F)cc2)/C(=C/c2ccc(F)cc2)C1 (centres undefined)	.	25µM	.	.	?
COC(=O)c1sc(NC(=O)c2ccc([N+](=O)[O-])o2)c(C#N)c1C	.	.	/	?	4.5µM	TGFb confirm=7.3µM;HepG2 tox-2=10µM;CCL64 TGFb inh=15µM;COP TGFb inh=.
NC(=O)N1CCC2(CC1)NC(=O)N(c1ccccc1)N2	.	?	.	.	?
SMILES	HepG2 tox-1	12-LOX inh	ATXN2 expr inh	S2 tox	TGFb inhibitor	others
[O-][n+]1cccc2c(Br)cc(Br)c(O)c21	.	.	.	.	.
CCCc1n[nH]c(=S)n1Cc1ccco1	.	.	/	.	.
CC[N+](CC)(CC)CCOc1ccc(/C=C/c2ccccc2)cc1	.	50µM!	18µM!	?	.
O=C(Cc1ccc(Br)cc1)N1CCN(c2ccccc2O)CC1	.	?	.	.	?
Cc1ccccc1CS(=O)Cc1ccc(F)cc1 (centres undefined)	/	.	/	/	/
O=C(CSC1=NCCS1)Nc1ccnc2ccccc12	.	.	.	.	?	TGFb confirm=10µM;HepG2 tox-2=.;CCL64 TGFb inh=.;COP TGFb inh=.
COc1ccccc1N1CCN(C(=O)c2ccc3c(Cl)c4c(nc3c2)CCCC4)CC1	.	/	.	?	11µM	TGFb confirm=6.5µM;HepG2 tox-2=?;CCL64 TGFb inh=18µM;COP TGFb inh=.
Cc1ccc(CNC(=O)c2cc3c(C)nc4ccccc4c3o2)cc1	.	.	?	?	?	TGFb confirm=18µM;HepG2 tox-2=.;CCL64 TGFb inh=.;COP TGFb inh=.
CC(C)(C)NS(=O)(=O)c1cccc(S(=O)(=O)c2cccc(S(=O)(=O)NC(C)(C)C)c2)c1	.	/	.	.	13µM	TGFb confirm=15µM;HepG2 tox-2=?;CCL64 TGFb inh=.;COP TGFb inh=.
O=C(N/N=C/c1cccnc1)c1cccc(Cl)c1	.	.	.	.	.
CC(C)OP(=O)(OC(C)C)C(Nc1ccc([N+](=O)[O-])cc1)c1cccc([N+](=O)[O-])c1 (centres undefined)	.	.	.	.	.
CCc1nc(Nc2ccncc2)c2oc3ccccc3c2n1	.	.	?	?	?	TGFb confirm=12µM;HepG2 tox-2=?;CCL64 TGFb inh=?;COP TGFb inh=.
COCCOC(=O)C1=C(C)N=C2SC=C(CC(=O)NCc3ccco3)N2C1c1ccccc1OC (centres undefined)	/	.	/	/	/
Cc1cccc(-c2ccc(CN)cc2)c1	/	.	/	/	/
CCCCCCN1C[C@H](n2cc(-c3ccc(F)cc3)nn2)[C@@H](O)C[C@@H]1c1ccc(C)cc1	11µM	?	?	/	?
COCCSc1ccccc1C(=O)Nc1ccc(Cl)cc1	.	18µM	/	.	.
Nc1nc(CN2CCN(C(=O)c3ccc(OC(F)(F)F)cc3)CC2)nc2ccccc12	/	.	/	/	/
CCOC(=O)c1cc(N)cc(C(=O)OCC)c1	/	.	/	/	/
CC(C)(C)C(=O)Nc1ccc(Sc2ccc([N+](=O)[O-])cc2)cc1	.	.	?	?	?
COc1ccc(-c2coc3c(C(=O)NCc4ccccc4)cccc23)c(C)c1	.	?	.	.	?
CC(Oc1ccc(Br)cc1)C(=O)Nc1ccncc1 (centres undefined)	.	.	.	.	.
O=C(c1ccc2c3c(cccc13)CC2)C1CCCN(Cc2ccncc2)C1 (centres undefined)	.	.	/	.	7.9µM	TGFb confirm=.;HepG2 tox-2=?;CCL64 TGFb inh=?;COP TGFb inh=.
COc1ccc(C(C)=O)cc1CC(=O)Nc1cc(C)ccc1C	/	.	/	/	/
CCOC(=O)CCN(C)Cc1cccc(OC)c1OC	/	.	/	/	/
COc1ccc(CCC(=O)N2CCN(S(=O)(=O)c3cccc(Cl)c3)CC2)cc1	.	.	.	.	.
Nc1nn(S(=O)(=O)c2ccccc2)cc1-c1ccc([N+](=O)[O-])cc1	.	.	.	.	?	TGFb confirm=16µM;HepG2 tox-2=.;CCL64 TGFb inh=.;COP TGFb inh=.
CC(C)C[C@H]1CNC(=S)N1CC1CCCN1C[C@H](CC(C)C)N1C[C@H](Cc2ccc(O)cc2)N(CC2CCCCC2)C1=S (some centres undefined)	11µM	.	?	?	10µM	TGFb confirm=?;HepG2 tox-2=?;CCL64 TGFb inh=?;COP TGFb inh=?
Cc1cccc(/C=C2/Sc3ccc(C(=O)NCCCN4CCOCC4)cc3NC2=O)c1	/	.	/	/	/
O=C(NCC(c1ccco1)N1CCCCC1)c1ccc(COc2ccc(Cl)cc2)cc1 (centres undefined)	.	?	?	?	13µM	TGFb confirm=16µM;HepG2 tox-2=?;CCL64 TGFb inh=16µM;COP TGFb inh=.

Compound activity deposited in PubChem by National Center for Advancing Translational Sciences (NCATS).
